Measured values reported in PubChem BioAssay (NCI).
This is part of a sample that, as a whole, favours compounds with a hit. Of some 79,000 tested, about 15% had one in any assay. Unmarked numbers belong to inactive results. Activity calls are given as the source filed them. No stated cut-off is given here; in the data, active means growth inhibition above about 70%; inactive means the rest.

Legend:
[1] = NCI Yeast Anticancer Drug Screen. Data for the rad50 strain (AID 155);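 further: 0% = growth of vehicle-only cultures of the same strain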; settings: S. cerevisiae rad50 strain growth inhibition; at 50.0 µM; stronger effect = higher value
How it was run: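 Inhibition values express reduced yeast growth in compound-treated cultures relative to vehicle-treated controls.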

[2] = NCI Yeast Anticancer Drug Screen. Data for the mec2-1 strain (AID 157); settings: S. cerevisiae mec2-1 strain, at 50.0 µM, stronger effect = higher value
How it was run: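 mec2-1 yeast strain, carrying an alteration in DNA damage repair or cell cycle control, was exposed to compounds; growth inhibition was measured relative to vehicle-treated controls.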

[3] = NCI Yeast Anticancer Drug Screen. Data for the sgs1 mgt1 strain (AID 161);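 further: 0% = growth of cultures given vehicle only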; settings: S. cerevisiae sgs1 mgt1 strain, at 50.0 µM, stronger effect = higher value
How it was run: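 Percent growth inhibition was derived by comparing compound-exposed mutant yeast with vehicle-exposed cultures. The strain carries alterations in DNA damage repair.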

[4] = NCI Yeast Anticancer Drug Screen. Data for the cln2 rad14 strain (AID 165);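 further: 0% = growth equal to vehicle treated cultures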; settings: S. cerevisiae cln2 rad14 strain, at 50.0 µM, stronger effect = higher value
How it was run: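 Yeast carrying cln2 and rad14 alterations (cell cycle control and DNA damage repair) were exposed to compounds. Growth inhibition was measured against vehicle-treated controls.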

[5] = NCI Yeast Anticancer Drug Screen. Data for the bub3 strain (AID 167); settings: S. cerevisiae bub3 mutant strain, at 50.0 µM, stronger effect = higher value
How it was run: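 Steps: expose the mutant yeast strain to compound; grow alongside vehicle-treated cultures; measure growth; express inhibition against the vehicle cultures.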

[6] = NCI Yeast Anticancer Drug Screen. Data for the mlh1 rad18 strain (AID 175); settings: S. cerevisiae mlh1 rad18 strain growth inhibition; at 50.0 µM; stronger effect = higher value
How it was run: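 Growth inhibition of the yeast strain was measured after compound exposure and expressed relative to vehicle-treated controls. The strain carries defined defects in DNA damage repair.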

SMILES | growth inhibition [1] | growth inhibition [2] | growth inhibition [3] | growth inhibition [4] | growth inhibition [5] | growth inhibition [6]
CC(C)Oc1ccc(C(=O)OCCC(C)N2CCCC2)cc1 (configuration not stated) | 40.9% | 36.7% | 53.2% | 31.5% | 46.4% | 27.9%
BrCC1=CC(c2ccccc2)(c2ccccc2)c2ccccc21 | 96.2% (active) | 97% (active) | 97.3% (active) | 94.3% (active) | 96.2% (active) | 96.1% (active)
O=S(=O)(N=N/C=C1\C=CC=CN1O)c1cccs1 | -12.1% | 6.3% | -8.25% | -1.15% | -26.4% | -21.1%
Cc1nc2ccccn2c1N=Nc1ccc(C(=O)NN)cc1 | 7.3% | -15.1% | 0.1% | 10.8% | -10.8% | -18.4%
CN(C)c1ccc(Cc2ccc(N(C)C)cc2)cc1 | -4.1% | -6.3% | -16.9% | -23.6% | 10.4% | 7%
CCOC(=O)OC1CCCCC1c1ccccc1 (configuration not stated) | 13.7% | -12.9% | -7.15% | -14.9% | -20.1% | -16.2%
C=CCNC(=S)/N=C\c1c(C)[nH]n(-c2ccccc2)c1=O | -23.8% | -27.2% | -24.6% | -17.6% | -17.6% | -5.7%
O=C(NO)c1cc(O)c(O)c(O)c1 | -14.5% | 1.75% | -16.7% | -11.6% | -5.75% | -25.4%
CCCCCCCCS(=O)(=O)NC | 0.95% | -9.8% | -8.75% | -10% | 16.4% | 5.7%
COC(C[P+](Cc1ccccc1)(c1ccccc1)c1ccccc1)OC | 66.9% | -2.7% | 39% | 2.4% | 4.1% | 4.35%
CCCCCC(O)(CCCC)CCCCC | -10.7% | -1.65% | 1.85% | 19.9% | 1.75% | 15.9%
CN(C)/C=N/NC(=O)C(O)(c1ccccc1)c1ccccc1 | -7.45% | 9.8% | -7.85% | -0.25% | 1.55% | 7.15%
COc1ccc2nc(CC(C)C)c3c(c2c1)-c1ccccc1C3=O | 1.35% | -8.8% | -10.2% | -12.2% | -0.35% | -12.2%
CCOC(=O)c1c([N+](=O)[O-])cnn1C1OC(COC(C)=O)C(OC(C)=O)C1OC(C)=O (configuration not stated) | 6.4% | -2% | 4.6% | 15.2% | 7.9% | 6.85%
COC(=O)C1C2CC3c4[nH]c5cc(OC)ccc5c4CCN3CC2CC(OC(=O)CCc2cc(OC)c(OC)c(OC)c2)C1OC (configuration not stated) | -3.35% | -0.2% | 4.25% | 13.4% | 14.7% | 9.85%
Nc1ccc(Cl)c(Cl)c1Cl | 40.5% | -6.2% | 52% | 31% | 43.3% | 35.7%
CC(C)(C)NC(=O)Oc1cccnc1 | 7.1% | -4.6% | -12.6% | -42.4% | 27.6% | 8%
CCN(Cc1cc(Nc2ccnc3cc(Cl)ccc23)ccc1O)C(=O)N1CCN(C)CC1 | 10.7% | 6.1% | 20.5% | 15.8% | -7.55% | 11.1%
CC(=O)OCC(C)(C)COC(C)=O | 2.6% | 1.65% | -11.6% | -7.9% | -5.25% | -11.2%
Cc1ncc([N+](=O)[O-])n1CCNS(=O)(=O)CCCn1ccnc1[N+](=O)[O-] | -4.85% | -17.1% | -18.9% | -25.7% | -18.5% | -58.7%
CC(C)N(C(=O)/C=C/C(=O)N(C(C)C)C(C)C)C(C)C | 3.7% | 27.1% | -1.7% | -2.05% | 18.8% | -9.6%

SMILES | growth inhibition [1] | growth inhibition [2] | growth inhibition [3] | growth inhibition [4] | growth inhibition [5] | growth inhibition [6]
O=C/C=C/N=c1ccn(O)cc1 | 8.65% | 3.45% | 3.05% | -2.1% | 4.25% | 2.1%
S=C1N(c2ccccc2)CCN1c1ccccc1 | -15.2% | -14.9% | -21.9% | -17.2% | -18.9% | -2.65%
COc1ccc(C2C(C(=O)NCc3ccccc3)=C(C)NC(C)=C2C(=O)NCc2ccccc2)cc1OC | -1.8% | -4.5% | -23.6% | 8.4% | 3.35% | 16.9%
C[C@]12CC[C@@H]3c4ccc(OS(C)(=O)=O)cc4CC[C@H]3[C@@H]1CC[C@@H]2OS(C)(=O)=O | 30.6% | -0.5% | 22.8% | 22.1% | 10.8% | 9.9%
CCOC(=O)NCC(C)(C)C | -2.4% | 10.9% | 6.5% | -0.65% | -7.9% | 35.4%
CC(=O)c1ccc([C@H](O)[C@H](CO)NC(=O)C(Cl)Cl)cc1 | -1.1% | 0.45% | 6.95% | -57.4% | -21.6% | -16.2%
CC(CC(=O)O)C1(C)C2CCCCC2C2CCCCC21 (configuration not stated) | -6.2% | -9.6% | 5.75% | -13.3% | -4.15% | -2.8%
C/C=C1\CN2CCc3c([nH]c4ccccc34)C2CC1CCO (configuration not stated) | -16.8% | -10.9% | -5.4% | 12.7% | -26.7% | -24.9%
CCOc1c[n+](C)c(/C=C/c2ccccc2)s1 | 3.15% | -11.6% | -3.25% | -9.3% | -0.45% | -20.9%
O=C1c2cc([N+](=O)[O-])sc2C(=O)c2ccsc21 | 88.6% (active) | 89.3% (active) | 91.2% (active) | 90.2% (active) | 91.1% (active) | 90.7% (active)
C/C(=N\NS(=O)(=O)c1ccc(N)cc1)c1ccc(C)cc1C | -12.9% | -19.6% | 0.8% | -5.25% | -28.6% | -16.5%
OCc1ccc(-c2ccccc2)cc1 | 4.4% | -14.6% | 4.6% | 8% | 3.7% | 28.8%
NC(=O)c1ccc(Cl)cc1C(N)=O | -6.55% | 17.9% | 7.1% | -24.1% | -0.05% | -2.25%
N#CC(C#N)=C(N)/C(C#N)=C/c1ccc2ccccc2n1 | -0.25% | -11.2% | -5.75% | 12.8% | -5.45% | -12.2%
Cc1ccc(S(=O)(=O)OC2C3OC(C)(C)OC3OC2C2CSC(=S)S2)cc1 (configuration not stated) | 0.3% | -6.6% | 10.1% | -12.8% | -25.3% | 4%
Cc1cc(N(CCC#N)CCC#N)ccc1/C=C1/N=C(c2ccccc2)N(N)C1=O | -2.55% | 13.2% | 9.9% | 2.7% | 5.15% | -3.3%
O=C(C[n+]1cccc2ccccc21)c1ccc(F)cc1 | -0.05% | -10.3% | 18.1% | 17% | 10.2% | -3%
O=C(O)c1ccccc1/C=N\NC1=NCCCCN1 | -34.2% | -10.3% | -31.4% | 20.2% | -27.6% | -18.4%
CN(CCC#N)c1ccc(/C=C(\C#N)c2ccc(Br)cc2)cc1 | 12.2% | -23.8% | 13.6% | -12% | -0.85% | -18.9%
NC1=CCNN1 | 8.7% | -21.9% | 4.1% | 4.1% | 11.3% | 14.4%
C1=CC(c2ccccc2)C(c2ccccc2)C(c2ccccc2)=C1 (configuration not stated) | -16.6% | 2.05% | 8.8% | -13.2% | -4.95% | -22.6%
